Source: PubChem BioAssay (NCI)
Compounds without any hit were thinned out: in the full panel of roughly 83,000, 20% have a hit.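 Negative percent growth values reflect cell death: -40 means 40% of the cells present at the start died, and -100 means all died.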 A number with no mark means an inactive call. Calls of active or inactive are those of the source. Rule for the calls: active = growth percent below 10; inactive = the rest.

Legend:
Assay in all cases: NCI-60 one-dose screen, 48 h (100 = growth as untreated, 0 = no growth, -100 = all killed)
Conditions in all cases: 10 µM unless noted
T-47D breast = tested on: T-47D breast
BT-549 breast = tested on: BT-549 breast
MDA-MB-435 melanoma = tested on: MDA-MB-435 melanoma
SW-620 colon = tested on: SW-620 colon
MCF7 breast = tested on: MCF7 breast
HCT-116 colon = tested on: HCT-116 colon
HCC-2998 colon = tested on: HCC-2998 colon
KM12 colon = tested on: KM12 colon

| SMILES | growth (T-47D breast) | growth (BT-549 breast) | growth (MDA-MB-435 melanoma) | growth (SW-620 colon) | growth (MCF7 breast) | growth (HCT-116 colon) | growth (HCC-2998 colon) | growth (KM12 colon) |
| --- | --- | --- | --- | --- | --- | --- | --- | --- |
| O=C(CCCCCCC(=O)Nc1ccc(N(CCCl)CCCl)cc1)NO | -8.98% (active) | 58.9% | 45.1% | 33.2% | 9.37% (active) | 36.1% | 52.1% | 63% |
| NC1CC2CCCCC2CC1(O)c1ccccc1 (centres undefined) | 99.5% | 102% | 105% | 101% |  | 93.7% | 109% | 99.7% |
| COC(=O)[C@@H](C)C[C@H](Cc1ccccc1)NC(=O)c1nc([C@@H](C[C@H](C(C)C)N(C)C(=O)[C@@H](NC(=O)[C@H]2CCCN2C)C(C)C)OC(C)=O)sc1C | 43.2% | -12.7% (active) | -18.4% (active) | 20.1% |  |  | 13.5% |  |
| O=C1C2CCC1C(N1CCCC1)CC2 (centres undefined) |  | 98% | 96.8% | 99.5% | 94.7% | 102% | 106% | 101% |
| CC12CCC3C(C=CC4=C(N)C(=O)CCC43C)C1CCC2=O (centres undefined) | 73.7% | 82.6% | 113% | 15.4% | -16% (active) | 6.15% (active) | 96% | 39.5% |
| NC(=O)C(Br)c1ccccc1 (centres undefined) | 95.3% | 77.6% | 94.1% | 117% |  | 82.8% | 96.4% | 96.9% |
| CCC1(C)CC(CCNCc2ccccc2O)(c2ccc(C)cc2)CCO1 (centres undefined) | 103% | 101% | 100% |  | 97.3% | 109% | 117% | 107% |
| C1CCC([PH+](C2CCCCC2)C2CCCCC2[PH+](C2CCCCC2)C2CCCCC2)CC1.[Au].[CH-]1CCCCC1CC1CCCC[N-]1 (centres undefined) | 7.94% (active) | -53.6% (active) | -39.2% (active) | -24% (active) | -44.2% (active) | -65.8% (active) |  | -70.2% (active) |
| COc1cccc(C=NC(Cc2cnc[nH]2)C(=O)O)c1O (centres undefined) |  | 91.1% | 84.2% | 102% |  | 97.8% |  | 104% |
| O=C1C=C(N2C3C4CCC(C4)C32)C(=O)C=C1c1ccccc1 (centres undefined) | 6.64% (active) | 93.2% | 99.7% | 82.6% | 62.4% | 85% |  | 102% |
| COC1=CC(=O)O[C@@H](/C=C/c2ccc3c(c2)OCO3)C1 | 93.2% | 95% | 100% | 104% | 99.7% | 105% | 111% | 103% |
| ClC1=C(Cl)C(Cl)(C2(Cl)C(Cl)=C(Cl)C(Cl)=C2Cl)C(Cl)=C1Cl | -45.4% (active) | -12.3% (active) | -50.9% (active) | -52.8% (active) | -40.9% (active) | -73.4% (active) | 52.1% | 84.5% |
| CC(C)(C)N1CC1C#N (centres undefined) | 89.3% | 103% | 108% | 103% | 100% | 100% | 98.8% | 99.2% |
| O=C1NC(=O)C(=Cc2cccn2CCCCCn2c3ccccc3c(=O)c3ccccc32)C(=O)N1 | 87.3% | 104% | 97.7% | 105% | 84.7% | 82.2% | 105% | 103% |
| COc1ccc(O)c(CNC(=O)CN2CCCC2=O)c1 | 99.4% | 98.7% | 101% | 101% | 102% | 98.8% | 98.6% | 101% |
| CCn1c2ccccc2c2cc(C(=O)c3ccc(C)c4ccccc34)ccc21 | 53.6% | 21.9% | -34.1% (active) | 11.8% | 14.4% | 12.1% | 29.6% | 13.4% |
| CCN1C(=O)C(=C/C=C/c2ccccc2)C(=O)N(CC)C1=O | 96.3% | 91.9% | 29.9% | 26.5% | 74.5% | 16.3% | 112% | 86.5% |
| O=[N+]([O-])c1cc(I)cc([N+](=O)[O-])c1 | 95.8% | 101% | 101% | 106% | 80.7% | 94.8% | 104% | 102% |
| CS(=O)(=O)CCN1CC2CCCC(C2)C1 | 102% | 92.5% |  | 111% | 92.3% | 94.7% |  | 111% |
| COc1ccc(C(=O)c2sc3nc4c(cc3c2N)N2CCC4CC2)cc1OC |  | 81.5% | 99.9% | 126% | 84.5% | 86.2% | 109% | 97.7% |
| C/C1=C/C(=O)O[C@@H]2C[C@@H](CC[C@H](C)/C=C\C=C\CC1)O[C@@](O)([C@@H]1CSC(=O)N1CO)C2 | 56.8% | -13.3% (active) | 32% | 53.2% | 56.8% | 27.2% | 34.7% | 62% |
| CCCc1cc(O)c2c3c(c(=O)oc2c1)CN(C)CC3 | 25.5% | 39.2% | -57.8% (active) | 12.8% | 19% | 20.8% | 53.9% | 35.7% |
| Cc1c(O)c(CN(CCCl)CCCl)cc(CN(CCCl)CCCl)c1O | 79.3% | 99.1% | 96.8% |  | 67.5% | 84% | 90.6% | 103% |
| CCn1cnc2c(Nc3cccc(Cl)c3)nc(N[C@@H]3CCCC[C@@H]3N)nc21 | 0.53% (active) | 61.7% | 11.4% | -4.4% (active) | 4.02% (active) | 0.716% (active) | 2.16% (active) | -2.18% (active) |
| CCCCCCCOC(C(=O)OCCN(CC)CC)(c1ccccc1)c1ccccc1 | 86% | 88.3% | 98.2% | 77.3% | 115% | 58% | 88.5% | 78.4% |
| CN1CCC(c2c[nH]c3ccccc23)C1 (centres undefined) | 97% | 110% | 97.9% | 104% | 94.8% | 94.2% | 94.1% | 107% |
| ClCCN(CCCl)Cc1ccc(Nc2ccnc3cc(Cl)ccc23)cc1 |  | 65.2% | 39.6% | 34.3% | 18% | 36.5% | 71% | 62.9% |
| C/C(CC(C)(C)N1CC1)=N\NC(=O)Nc1cccc2ccccc12 | 55.8% | 68.5% | 79.6% | 52.3% | 24.9% | 46.5% | 75.3% | 75.9% |
| Cn1cc(C2=C(c3cn(C4CCN(Cc5ccccn5)CC4)c4ccccc34)C(=O)NC2=O)c2ccccc21 | 54.5% | 78.3% | 47.6% | 47.8% |  | 38.2% | 31.4% | 57.2% |
